Source: PubChem BioAssay (NCI)
About 79,000 compounds went through this panel and 15% of them were active in at least one assay; those are over-represented in the sample as a whole. A number with no mark means an inactive call. The source made the active and inactive calls. Rule as the data show it: active = growth inhibition above about 70%; inactive = the rest.

Experiments:
[1] = NCI Yeast Anticancer Drug Screen. Data for the rad50 strain (AID 155);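 also: 0% = growth of vehicle-only cultures of the same strain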; settings: S. cerevisiae rad50 strain growth inhibition; at 50.0 µM; stronger effect = higher value
Outline: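 DNA repair mutant yeast, compound exposure, growth read-out; inhibition is taken relative to vehicle.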

[2] = NCI Yeast Anticancer Drug Screen. Data for the mec2-1 strain (AID 157); settings: S. cerevisiae mec2-1 strain, at 50.0 µM, stronger effect = higher value
Outline: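 mec2-1 yeast strain, carrying an alteration in DNA damage repair or cell cycle control, was exposed to compounds; growth inhibition was measured relative to vehicle-treated controls.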

[3] = NCI Yeast Anticancer Drug Screen. Data for the sgs1 mgt1 strain (AID 161);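 also: 0% = growth of cultures given vehicle only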; settings: S. cerevisiae sgs1 mgt1 strain, at 50.0 µM, stronger effect = higher value
Outline: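 Compounds are added to genetically altered yeast, and growth is compared with cultures given vehicle alone to give percent inhibition.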

[4] = NCI Yeast Anticancer Drug Screen. Data for the cln2 rad14 strain (AID 165);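 also: 0% = growth equal to vehicle treated cultures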; settings: S. cerevisiae cln2 rad14 strain, at 50.0 µM, stronger effect = higher value
Outline: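 Yeast carrying cln2 and rad14 alterations (cell cycle control and DNA damage repair) were exposed to compounds. Growth inhibition was measured against vehicle-treated controls.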

[5] = NCI Yeast Anticancer Drug Screen. Data for the bub3 strain (AID 167); settings: S. cerevisiae bub3 mutant strain, at 50.0 µM, stronger effect = higher value
Outline: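 In this screen, a yeast mutant lacking normal mitotic checkpoint function is challenged with compound. Relative growth versus vehicle gives the inhibition value.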

[6] = NCI Yeast Anticancer Drug Screen. Data for the mlh1 rad18 strain (AID 175); settings: S. cerevisiae mlh1 rad18 strain growth inhibition; at 50.0 µM; stronger effect = higher value
Outline: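 Growth inhibition of the yeast strain was measured after compound exposure and expressed relative to vehicle-treated controls. The strain carries defined defects in DNA damage repair.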

Row | Structure (SMILES) | growth inhibition [1] | growth inhibition [2] | growth inhibition [3] | growth inhibition [4] | growth inhibition [5] | growth inhibition [6]
1 | CCCNc1nc(C)nc2[nH]cc(C)c12 | 7.35% | -5.1% | -3.15% | -31.1% | -7.7% | -7.65%
2 | O=C(O)COc1ccc(C(=O)/C(SS/C(C(=O)c2ccc(OCC(=O)O)c(Cl)c2Cl)=C2\C=C(c3ccc(F)cc3)SS2)=C2/C=C(c3ccc(F)cc3)SS2)c(Cl)c1Cl | -35% | -28.4% | -14.2% | 1.8% | -22.3% | 83.7% (active)
3 | Cc1ccc(SS(=O)(=O)c2ccc([N+](=O)[O-])cc2)cc1 | 13.9% | 12.4% | 9.3% | -29.4% | -5.45% | 16.6%
4 | O=C1C2C(C(=O)N1c1ccccc1)C1(c3cccnc3)NC(=O)C2(Cc2cccnc2)c2ccccc21 (stereo unspecified) | 12.6% | -5.85% | 8.95% | 19.7% | -1.55% | 13.5%
5 | CC(=O)CC(=O)Nc1ccc(Cc2ccc(NC(C)=O)cc2)cc1 | 8.3% | 9.8% | 10% | 5.55% | 2.8% | 21.8%
6 | CC1=NN(c2ccccc2)C(=O)/C1=C\c1ccc([N+](=O)[O-])cc1 | 25.9% | 29.1% | 28.4% | 18.9% | 18.4% | 19.5%
7 | Cc1[nH]c2ccccc2c1-c1cc(-c2cc(-c3c(C)[nH]c4ccccc34)nc(N)n2)nc(N)n1 | -12.9% | 8.95% | -25.8% | 3.05% | -11.3% | -1.95%
8 | N=c1c(-c2ccccc2)cc2ccccc2n1O | 7.6% | 10.3% | -6.95% | -0.1% | -5.35% | -5.25%
9 | CC=NC(C)(C)C | -7.25% | -9.15% | -12.3% | -11.8% | 3.3% | -18.9%
10 | CCC(CC)=NNc1ccc([N+](=O)[O-])cc1[N+](=O)[O-] | -2.45% | -11.4% | -13.6% | -51.1% | 0.75% | -9.85%
11 | CCOC(C#CC(C)=O)OCC | 31.1% | 31.3% | 22.9% | 6.65% | 46% | 47.9%
12 | O=C1C(O)=C(c2ccccc2)C(=O)N1c1ccccc1 | -25.2% | -9.05% | -11.7% | -62.5% | 6.65% | 9.5%
13 | CCC1(C(=O)O)OC1(C)c1cccs1 (stereo unspecified) | -40% | -8.95% | -3.35% | -27.1% | 10.5% | 2%
14 | Cc1cc(O)ccc1N=Nc1ccc(S(=O)(=O)O)cc1 | -26.8% | -10.2% | -10.6% | 2.55% | 4.55% | -12.5%
15 | O=C(O)CC(Sc1ccccc1)c1ccccc1 (stereo unspecified) | 12.9% | -9.2% | -2.8% | 32% | 45.7% | 7.7%
16 | COc1cc(C2C(Cl)C(=O)N2NC(=O)c2ccc(NC(C)=O)cc2)cc(Br)c1O (stereo unspecified) | -0.25% | -14.8% | -9.6% | -24.9% | -7.9% | -30.9%
17 | COC(=O)C(=O)c1c(-c2ccc(O)c(OC)c2)[nH]c2[nH]n(-c3ccccc3)c(=O)c2c1=O | 24.6% | -17.2% | -1.75% | -30.1% | 14.8% | 14.5%
18 | c1ccc(OC23CC4CC(CC(C4)C2)C3)cc1 | -9.45% | -5% | -5.2% | 42.8% | -18.8% | -21.6%
19 | CC/C(=N/NC(=O)c1ccccc1)c1ccccc1 | -18.9% | 9.5% | 8.7% | -19.4% | 8.5% | -17.7%
20 | O=C1c2cccnc2C(=O)C2CC3=C(CCCC3)CC12 (stereo unspecified) | 97.9% (active) | 97.4% (active) | 96.9% (active) | 88.2% (active) | 97.4% (active) | 98.5% (active)
21 | CCCCC(=O)C(CC)(c1ccccc1)N(C)C (stereo unspecified) | -11.7% | -31.1% | -9.4% | -21.2% | -2.35% | -17.9%

Row | Structure (SMILES) | growth inhibition [1] | growth inhibition [2] | growth inhibition [3] | growth inhibition [4] | growth inhibition [5] | growth inhibition [6]
22 | Brc1ccccc1C=NC12CC3CC(CC(C3)C1)C2 | -2.55% | -7.5% | 2.25% | -55.1% | -3.45% | -5%
23 | CC(/C=C/c1ccccc1)=N\NC(=O)c1ccccc1 | 44.8% | 5.3% | -5.4% | 4.3% | -15.1% | -47.1%
24 | C1=CCSC(Nc2ccccc2)=NC1 | 7.65% | 3.35% | -7.05% | -2.6% | 0.75% | -5.85%
25 | COc1ccc(NC(=O)N(C)C)cc1OC | 14.8% | -5.25% | -4.2% | -25.6% | 4.4% | 15.8%
26 | CC1=CC(C)(C)SC(=S)N1 | 24.9% | 5.3% | 19.8% | -60.6% | -3.35% | 29.3%
27 | CCC(C)Sc1nc2ccc(NC(=O)/C=C/C(=O)O)cc2s1 (stereo unspecified) | 31.5% | 10% | 11.7% | 15.7% | 13.5% | 16.1%
28 | Cc1c(-c2ccccc2)nc(N(C)C)oc1=O | 19% | -5.05% | -6.8% | -9% | -16.2% | -7.8%
29 | O=c1oc(=O)c2ccccc2c2ccccc12 | -22.9% | 6.85% | -0.9% | -32.1% | -3.75% | -5.6%
30 | CCOC(=O)C(C#N)C1=CC(=O)C(=O)c2ccc(O)cc21 (stereo unspecified) | -4.8% | -7.65% | -1.15% | 27% | 16.6% | 0.45%
31 | O=C(N=Nc1c(O)[nH]c2ccc(Br)cc12)c1ccncc1 | -1.75% | 2.8% | 9.6% | 3.2% | 8.25% | -10.1%
32 | CCCCCCCCCCCCCCCC(O)S(=O)(=O)O (stereo unspecified) | -27.2% | -24.9% | -10.1% | 0.55% | -29.4% | -23.9%
33 | Cc1ccc(CNC(=O)NC(C)(C)C)cc1 | -3.05% | -8.45% | -2.65% | -50.2% | 1.85% | 0.1%
34 | COC(=O)c1ccc(OCc2ccc3nc(OC)c(OC)nc3c2)cc1 | -32.1% | -30.4% | -50.1% | 7.35% | -28.9% | -37%
35 | CCS(=O)CCO (stereo unspecified) | -22.7% | -20.4% | -15.8% | -21.8% | 10.8% | -14.2%
36 | Nc1ccc(C(=O)O)cc1O | 13.7% | 14.2% | 13.9% | 20.4% | 9.65% | -7%
37 | CCCc1cc(=O)n(CCCc2ccccc2)c(=O)n1CCCc1ccccc1 | 10.3% | -8.7% | -8.95% | -36.1% | -3.65% | 16%
38 | O=C(NC1c2ccccc2Oc2ccccc21)OCCCCl | -11.2% | -3.1% | 2.15% | -7.05% | 7.8% | -5.1%
39 | O=C(Nc1ccc(Cl)cc1)Nc1ccc(Cl)nn1 | -29.2% | 7.85% | -10.1% | -39.8% | -6.8% | -1.85%
40 | COc1ccccc1P(=O)(CCP(=O)(c1ccccc1)c1ccccc1OC)c1ccccc1 (stereo unspecified) | 2.15% | 15.5% | 13.3% | 13.5% | -1.75% | 9.5%
41 | COc1cc2c3c(c1)[nH]c(=S)n3C(=O)C(c1ccccc1)S2 (stereo unspecified) | -32.5% | 5.8% | -3.5% | 40.6% | 10.1% | -27.8%
